# Test results from PubChem BioAssay AID602197 (NMMLSC, 2012).
# The other results are listed elsewhere or left out. Active and inactive are the calls of the source. No stated cut-off is given here; in the data, active means response above about 24%; inactive means the rest.
# Experiment: yeast V-ATPase proton pumping modulators, confirmation, S. cerevisiae, pH-sensitive GFP, second cherry-pick (AID 602197);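 further: plate controls were vehicle wells for no effect and positive control wells for full effect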
# Conditions: S. cerevisiae pHLuorin cytosolic pH, V-ATPase proton transport; at 10 µM; active compounds read high
row,SMILES,response
1,O=C1c2ccccc2C(=O)N1CCCCCCN1C(=O)c2ccccc2C1=O,2.04% (inactive)
2,COc1ccc(N2CCN(C(=O)/C(C#N)=C/c3ccccc3)CC2)cc1,-3.48% (inactive)
3,Cc1cc(CO)nn1-c1ccc([N+](=O)[O-])cc1,2.63% (inactive)
4,COC(=O)c1c(-c2ccc(C)cc2)csc1N,0.92% (inactive)
5,COc1ccc(/C=N/NC(=O)c2cccc(C(F)(F)F)c2)cc1,-3.87% (inactive)
6,Nc1ccc(C(=O)NCc2ccccc2)cc1,-2.67% (inactive)
7,Cc1cc(=O)c2ccc(NC(=O)c3ccccc3)cc2[nH]1,-0.97% (inactive)
8,CCOC(=O)Cn1c(-c2cccnc2Cl)nc2ccccc21,1.29% (inactive)
9,COc1cccc(OC)c1C(=O)OCC(=O)/C(C#N)=C(\C)N,-0.01% (inactive)
10,O=C(COc1cc2oc(=O)c3c(c2cc1Cl)CCC3)NCCCN1CCOCC1,2.9% (inactive)
11,COc1ccc(CCN2C(=O)N(c3ccc(OC)cc3)C(=O)C2CC(=O)Nc2ccc(OC)cc2)cc1 (stereo not drawn),-1% (inactive)
12,CCCc1cc(=O)[nH]c(SCc2ccc(C#N)cc2)n1,1.04% (inactive)
13,COc1ccc2nc(N3CCN(C(=O)c4ccc([N+](=O)[O-])o4)CC3)sc2c1,36% (active)
14,CCOC(=O)CNC(=O)CSc1nnc(COc2ccc(Cl)cc2)n1CC,-1.08% (inactive)
15,O=S(=O)(c1ccc(-c2ccno2)s1)N1CCCCC1,-6.9% (inactive)
16,CCOC(=O)COc1cc(O)c2c(=O)cc(-c3ccccc3)oc2c1,-3.04% (inactive)
17,N#C/C(C(=O)N1CCOCC1)=C1/SC(Cc2ccc(F)cc2)C(=O)N1c1ccccc1 (stereo not drawn),5.79% (inactive)
18,CCCc1nnc(NC(=O)c2cc(OC)cc(OC)c2)s1,-0.87% (inactive)
19,CCc1ccc(CNC(=O)CCc2nc(-c3cccs3)no2)cc1,2.27% (inactive)
20,O=C(O/N=C(/c1ccccc1)c1ccncc1)c1ccccc1[N+](=O)[O-],4.81% (inactive)
21,C/C=C/C(=O)OCc1csc(CC(=O)Nc2ccccc2C)n1,-3.22% (inactive)
22,Cc1cc(=O)[nH]c(N/N=C/c2c(C)nn(-c3ccccc3Cl)c2Cl)n1,-0.02% (inactive)
23,O=C(C1=C[C@H](C2CC2)C[C@H](OCc2ccc(CO)cc2)O1)N1CCN(Cc2ccccc2)CC1,1.94% (inactive)
